Among the data in PubChem BioAssay (NCI) are growth values, retold here.

About 83,000 compounds went through this panel and 20% of them were active in at least one assay; those are over-represented in the sample as a whole.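 Negative percent growth values reflect cell death: -40 means 40% of the cells present at the start died, and -100 means all died.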 Values without a mark were called inactive. Activity calls are given as the source filed them. Rule for the calls: active = growth percent below 10; inactive = the rest.

Some test systems named below: HCT-15 colon; HT29 colon; SNB-75 CNS; SNB-19 CNS; U251 CNS; SK-MEL-5 melanoma; UACC-62 melanoma; LOX IMVI melanoma; SK-MEL-28 melanoma; PC-3 prostate.
Common to all, as to assay: NCI-60 one-dose screen, 48 h (100 = growth as untreated, 0 = no growth, -100 = all killed)
Holding throughout (conditions): 10 µM

As to `O=C1c2c(c3c4ccccc4n(CCCCCCN4CCOCC4)c3c3[nH]c4ccccc4c23)C(=O)N1O`, the growth with HCT-15 colon is 16.5%; in the assay on HT29 colon, 24.3%; in the assay with SNB-75 CNS it was 74.9%; with SNB-19 CNS, 97%; in the assay on U251 CNS, -23.2% (active); in the assay with SK-MEL-5 melanoma, 23.4%. In addition, the growth with UACC-62 melanoma was 82.7%; in the assay on LOX IMVI melanoma it was -88.4% (active); in the assay on SK-MEL-28 melanoma, 118%.
On to `O[C@@H]1CO[C@H]2[C@@H]1OC[C@@H]2O`, for which the growth with HCT-15 colon is 102%; in the assay on HT29 colon it was 103%; with SNB-75 CNS it was 91.1%; with SNB-19 CNS, 99.5%; in the assay on U251 CNS, 108%; in the assay with SK-MEL-5 melanoma, 116%. In addition, the figures for the growth with UACC-62 melanoma, with LOX IMVI melanoma and in the assay on SK-MEL-28 melanoma were 103%, 97% and 113%, respectively.
As to `COc1ccc(C(=O)c2ccccc2CN2C(=O)c3ccccc3C2=O)cc1`, the growth was 112% in the assay on HCT-15 colon; 99.7% in the assay with HT29 colon; 92% in the assay with SNB-75 CNS; 99.6% in the assay with SNB-19 CNS; 89.6% in the assay on PC-3 prostate; 100% in the assay with SK-MEL-5 melanoma. The growth in the assay on UACC-62 melanoma was 97.2%; in the assay on LOX IMVI melanoma, 94.3%; with SK-MEL-28 melanoma, 114%.
In the case of `COc1ccc2c(c1)CC=C1[C@@H]2CC[C@]2(C)C(=O)/C(=N/O)C[C@@H]12`, the growth in the assay with HCT-15 colon was 75.8%; with HT29 colon, 67.8%; in the assay on SNB-75 CNS, 58%; in the assay with SNB-19 CNS, 93.4%; in the assay with U251 CNS it was 96.4%; in the assay with SK-MEL-5 melanoma, 89.7%. The results for the growth in the assay on UACC-62 melanoma, in the assay on LOX IMVI melanoma and in the assay on SK-MEL-28 melanoma were 97.7%, 70.3% and 112%, respectively.
Take `COc1ccc(C(=O)CSc2nc(-c3cc(OC)ccc3OC)cc(-c3ccc(OC)cc3)c2C#N)cc1`: the growth was 92.1% in the assay with HCT-15 colon; 92.2% with HT29 colon; 90.1% with SNB-75 CNS; 99.9% in the assay with SNB-19 CNS; 104% in the assay with U251 CNS; 99.1% in the assay with SK-MEL-5 melanoma. Also, the growth with UACC-62 melanoma is 93.7%; in the assay on LOX IMVI melanoma, 91.4%; with SK-MEL-28 melanoma, 101%.
With `Cc1c2cnccc2c(C)c2c1oc1ccccc12`, the growth was 72.3% in the assay on HCT-15 colon; 72.8% in the assay with HT29 colon; 106% in the assay with SNB-75 CNS; 73.1% in the assay on SNB-19 CNS; 99.8% with PC-3 prostate; 60.1% with SK-MEL-5 melanoma. For the same molecule, the growth in the assay on UACC-62 melanoma was 53.9%; in the assay on LOX IMVI melanoma, 42.1%; in the assay with SK-MEL-28 melanoma, 110%.
For the molecule `CCCCN(CCCC)C(=O)[C@H](CC)[C@@H]1CC[C@@H](C)[C@@H]([C@H](C)[C@@H](O)[C@@H](C)C(=O)[C@H](CC)C2O[C@]3(C=C[C@@H](O)[C@]4(CC[C@@](C)([C@H]5CC[C@](O)(CC)[C@H](C)O5)O4)O3)[C@H](C)C[C@@H]2C)O1` (stereo partly drawn), the growth in the assay with HCT-15 colon was -5.99% (active); with HT29 colon it was 7.79% (active); in the assay with SNB-75 CNS it was -12.4% (active); in the assay on SNB-19 CNS, 15.3%; in the assay with U251 CNS, 13.9%; with SK-MEL-5 melanoma, -92% (active). For the same molecule, the growth is 12.2% in the assay on UACC-62 melanoma, 2.12% (active) with LOX IMVI melanoma and 39.8% in the assay with SK-MEL-28 melanoma.
Turning to `Cc1c2cnccc2c(C)c2c1c1cc(O)ccc1n2C(C)C`, the growth in the assay with HCT-15 colon was 2.12% (active); in the assay on HT29 colon, 25%; in the assay with SNB-75 CNS it was 0.198% (active); in the assay on SNB-19 CNS it was 18.3%; with U251 CNS, 17.8%; in the assay with SK-MEL-5 melanoma it was -49.3% (active). Also, the figures for the growth in the assay on UACC-62 melanoma, with LOX IMVI melanoma and in the assay with SK-MEL-28 melanoma were -15.7% (active), -17.2% (active) and 6.18% (active), respectively.
Consider `COc1ccc(/C(=N\N)C(=O)c2ccccc2)cc1` (tested in a mixture with another compound), for which the growth with HCT-15 colon was 91.1%; with HT29 colon it was 87.7%; with SNB-75 CNS, 93.2%; in the assay with SNB-19 CNS, 94%; with PC-3 prostate, 90.8%; in the assay on SK-MEL-5 melanoma, 97.3%. Moreover, the growth is 92.8% in the assay on UACC-62 melanoma, 97.8% in the assay with LOX IMVI melanoma and 102% with SK-MEL-28 melanoma.
For `O=C(Nc1cc([N+](=O)[O-])c2[nH]c(=O)c3ccccc3c2c1)C(F)(F)F`, the growth was 81% in the assay on HCT-15 colon; 90.4% in the assay on HT29 colon; 89.3% in the assay on SNB-75 CNS; 87.1% with SNB-19 CNS; 94.4% in the assay with PC-3 prostate; 91% in the assay on SK-MEL-5 melanoma. The figures for the growth with UACC-62 melanoma, in the assay on LOX IMVI melanoma and in the assay with SK-MEL-28 melanoma were 81.7%, 68% and 114%, respectively.
With `CC(C)(C)OC(=O)CC(S(=O)(=O)c1ccccc1)S(=O)(=O)c1ccccc1`, the growth in the assay with HCT-15 colon is 77.9%; in the assay with HT29 colon, 104%; with SNB-75 CNS, 99.2%; in the assay with SNB-19 CNS, 95.2%; in the assay with PC-3 prostate, 101%; in the assay on SK-MEL-5 melanoma, 94.2%. For the same molecule, the growth with UACC-62 melanoma was 103%; in the assay with LOX IMVI melanoma, 94.7%; in the assay on SK-MEL-28 melanoma, 105%.
Regarding `COc1cc(/C=C2\CCCC3=C2N=C2SC(C)=CN2C3c2cc(OC)c(OC)c(OC)c2)cc(OC)c1OC` (stereo not drawn), the growth with HCT-15 colon was -65.4% (active); in the assay with HT29 colon it was -49.1% (active); with SNB-75 CNS, 59.4%; in the assay on SNB-19 CNS, 52.7%; in the assay on PC-3 prostate, 44.5%; in the assay on SK-MEL-5 melanoma, -71.6% (active). The growth in the assay on LOX IMVI melanoma is -70.4% (active); with SK-MEL-28 melanoma, -51.6% (active).
For the molecule `COc1cc2c(cc1NC(=O)C(F)(F)F)-c1ccc(NC(=O)C(F)(F)F)cc1C2`, the growth in the assay with HCT-15 colon was 106%; in the assay on HT29 colon, 106%; in the assay on SNB-75 CNS it was -1.06% (active); in the assay on SNB-19 CNS, 86.4%; with PC-3 prostate, 90.8%; in the assay on SK-MEL-5 melanoma, 90.8%. Also, the results for the growth with UACC-62 melanoma, in the assay on LOX IMVI melanoma and in the assay with SK-MEL-28 melanoma were 92%, 94.2% and 103%, respectively.
Regarding `O=C(/C=C/c1cccc(B(O)O)c1)c1cccc(B(O)O)c1`, the growth was -40.4% (active) in the assay with HCT-15 colon; -46.5% (active) in the assay on HT29 colon; 45.3% with SNB-75 CNS; 43.9% in the assay on SNB-19 CNS; 26.1% in the assay with PC-3 prostate; 22.1% in the assay on SK-MEL-5 melanoma. Besides, the growth was -85.6% (active) in the assay on LOX IMVI melanoma and -21.4% (active) with SK-MEL-28 melanoma.
As for `COc1ccc(C(=O)N2C=Cc3ccccc3C2C#N)cc1` (stereo not drawn), the growth was 90.7% in the assay on HCT-15 colon; 110% in the assay on HT29 colon; 94.1% with SNB-75 CNS; 93.6% with SNB-19 CNS; 93.2% with PC-3 prostate; 101% in the assay with SK-MEL-5 melanoma. For the same molecule, the growth in the assay with UACC-62 melanoma was 92.5%; in the assay with LOX IMVI melanoma it was 95.4%; in the assay with SK-MEL-28 melanoma it was 95.3%.
